Results on 40 compounds are retold here after PubChem BioAssay (NCATS).

“And” between values parts separate entries of the source, which are not always exact repeats. Equal values may be shown once. Records with an inconclusive call do not appear. A structure can be active in one record and inactive in another. The source made the active and inactive calls. Calls follow the shape of the dose curve; as a rule, active = well fitted cell-killing curve with a large enough effect; inconclusive = small, poorly fitted or top-dose-only effect, or effect the other way; inactive = no such curve, though single readings can be large or run the other way.
Potency is read from the fitted curve at half-maximal effect.

A short description of this assay: Viability qHTS for spleen associated tyrosine kinase inhibitor (SYKi) drug resistant MV4-11 cells (AID 1963824). Also: nearly all actives have a fitted effect of over 35% in size. The following applies: SYKi-resistant MV4-11 viability, CellTiter-Glo, 72 h; series mostly up to 45 µM. An excerpt:
Department of Medicine, Hematology/Oncology
University Hospital Frankfurt, Germany.
Trials have shown promising clinical activity of the selective SYK inhibitor entospletinib in patients with high expressing HOXA9/MEIS1 acute leukemias. As the development of resistance mechanisms is a common problem in the use of targeted drugs, we performed a chemical library screen to identify drug sensitivities in SYK inhibitor resistant AML cells. […] Glucocorticoids are potent immunosuppressants which work in part by inhibiting the transcription of cytokine genes.
Described herein is a viability screen to look for activity in the SYK inhibitor drug resistant cell line against four NCATS compound libraries (MIPE 5.0, NPC, NPACT, and Kinase) totaling 11372 compounds. Active hits were reacquired for confirmation and further secondary assay testing.
SEQUENCE No. (e.g., 1, 2, 3, etc.); […] (e.g., Cells, Incubation, Reagent, etc.); VALUE; DESCRIPTION.
1; Media; 2uL; white, solid-bottom Corning assay plate.
2; Compounds; 23nL; Echo acoustic dispenser.
3; Cell; 5uL; 500 cells per well.
4: Incubation; 72hr; 37 C, 5% CO2, 95% humidity.
5; Reagent; 3uL; CellTiter-Glo reagent (Promega).
6; Incubation; 10min; room temperature.
7; Detection; Luminescence; ViewLux plate reader (PerkinElmer).
NOTES (numbers refer to Sequence numbers above
1. Quantitative high-throughput screening (qHTS) of small molecule compounds was conducted on drug resistant SYKi MV4-11 cell line.
2. Twenty-three nanoliter of small molecule compounds were added to each assay plates using the Echo acoustic dispenser (Beckman Coulter).
3. Cells were seeded into the assay plates at a final density of 500 cells in 5uL of media per well using the Multidrop Combi dispenser.
4. Plates were covered with stainless steel gasketed lids and incubated for 72 hours at standard cell culture conditions.
5. Viability was assessed by adding 3uL of CellTiter-Glo detection reagent (Promega).
6. Plates were covered with gasket lids and incubated for 10 minutes at room temperature.
7. Luminescence was measured on a ViewLux plate reader (PerkinElmer).
In the case of `O=C(NCC1CCCCN1)c1cc(OCC(F)(F)F)ccc1OCC(F)(F)F` (stereo not given), the Potency entry was “inactive”. The entry for `CC(C)C(=O)Nc1cccc(C2CN3CCSC3=N2)c1` (stereo not given) is “inactive”; for `Cc1cnc(-c2cnc(NCCNc3ccc(C#N)cn3)nc2-c2ccc(Cl)cc2Cl)[nH]1` it is 13 µM (active). The same measure for `COc1cc2c(Nc3ccc(Br)cc3F)ncnc2cc1OCC1CCN(C)CC1`: “inactive and 731 nM (active) and 2.95 µM (active)”; for `CC(=O)NCCNc1cc(Cl)nn2c(-c3cccc(S(=O)(=O)N(C)C)c3)c(C)nc12`: 1.64 µM (active). The same measure for `Cc1cc(N)c2ccccc2[n+]1CCCCCCCCCC[n+]1c(C)cc(N)c2ccccc21`: 0.58 µM (active); for `Cc1noc2c1-c1ccccc1C(c1ccc(Cl)cc1)=N[C@H]2CC(N)=O`: 0.332 µM (active).

Turning to `CCCCOc1ccc(CC(=O)NO)cc1`, the Potency result was “inactive and 18.6 µM (active)”. On to `CC1(C)C=CN2C(=O)C3=CCCN3C(=O)[C@@H]2C[C@@]12Nc1ccccc1C2=O`, for which the Potency result was “inactive”. The entry for `C[C@H](CCC(=O)O)[C@H]1CC[C@H]2[C@@H]3C(=O)C[C@@H]4CC(=O)CC[C@]4(C)[C@H]3CC(=O)[C@]12C` is “inactive”. The same measure for `Cc1cccc(-c2[nH]c(C(C)(C)C)nc2-c2ccc3nccnc3c2)n1`: 18.6 µM (active) and 1.3 µM (active); for `CC1(C)CC23[C@@H]4CC(=O)[C@@H]2COC(=O)[C@@H]3CC[C@H]41`: 1.64 µM (active); for `O=C(N[C@@H](c1ccccc1)[C@@H]1CCCCN1)c1cccc(C(F)(F)F)c1Cl`: 16.6 µM (active).

Turning to `CC#C[C@@H](CC(=O)O)c1ccc(OCc2ccc(CN3CCC4(C=Cc5ccccc54)CC3)s2)cc1`, the Potency is 11.6 µM (active). `CCc1cc2cc(OC)c(OC)cc2c(Cc2ccccc2)n1`: the Potency was 10.6 µM (active). The same measure for `CC1CCCC(O)CC(=O)c2c(O)cc(O)cc2CC(=O)O1` (stereo not given): 2.02 µM (active); for `CCn1c(=O)c(-c2ccc(-c3cncc(C)n3)cc2Cl)cc2cnc(NCCC3CCN(C)CC3)nc21`: 2.09 µM (active). The figure for `CC(C)[C@](O)(c1ccc2cc(OC(F)F)c(OC(F)F)cc2c1)c1cn[nH]n1` is 14.8 µM (active). The figure for `COC(=O)c1ccc([C@H]2c3[nH]c4ccccc4c3C[C@H](C(=O)OC)N2C(=O)CCl)cc1` is 0.525 µM (active); for `O=C(O)COCCN1CCN([C@H](c2ccccc2)c2ccc(Cl)cc2)CC1` it is “inactive”; for `C[C@]12CC[C@H](O)CC1=CCC1C2CC[C@]2(C)C(n3cnc4ccccc43)=CCC12` (stereo not given in full) it is 7.42 µM (active). Consider `CC(c1cc2ccccc2s1)N(O)C(N)=O` (stereo not given), for which the Potency result is “inactive”. The same measure for `CNc1cc(OC)c(C(=O)N[C@@H]2CCN(Cc3ccccc3)[C@@H]2C)cc1Cl`: 14.6 µM (active).

On to `CC1(C)CC[C@]23CO[C@@]4(CCC5[C@@]6(C)CC[C@H](O[C@@H]7OC[C@H](O[C@@H]8O[C@H](CO)[C@@H](O)[C@H](O)[C@H]8O)[C@H](O)[C@H]7O[C@@H]7O[C@H](CO)[C@@H](O[C@@H]8O[C@H](CO)[C@@H](O)[C@H](O)[C@H]8O)[C@H](O)[C@H]7O)[C@@](C)(CO)C6CC[C@@]5(C)[C@]4(C)C[C@H]2OC2OCC(O)C(O)C2O)C3C1` (stereo not given in full), for which the Potency was 3.09 µM (active). The entry for `C[C@@H]1C[C@@H](O)[C@@]23CO[C@]2(CO)CCC[C@@H]3[C@@]12C[C@@H](c1ccoc1)OC2=O` is “inactive”; for `C[C@]1(O)CC[C@@H]2C(C(=O)O)=CO[C@@H](O[C@@H]3O[C@H](COC(=O)c4ccc(O)cc4)[C@@H](O)[C@H](O)[C@H]3O)[C@@H]21` it is “inactive”. The same measure for `CCN(CC)CCOCCOC(=O)C(CC)(CC)c1ccccc1`: 23.1 µM (active); for `CS(=O)(=O)N(CC(=O)NCC1CC1)c1cc(C(F)(F)F)ccc1Cl`: “inactive”. For `C[N+]1(CC2COC(c3ccccc3)(C3CCCCC3)O2)CCCCC1` (stereo not given), the Potency was 11.9 µM (active).

Consider `CCOC(=O)OCC/C(SC(=O)OCC)=C(\C)N(C=O)Cc1cnc(C)nc1N`, for which the Potency result is “inactive”.

Take `Cc1ccc(NC(=O)NCc2ccc3c(c2)CN(C2CCC(=O)NC2=O)C3=O)cc1Cl` (stereo not given): the Potency is 0.0013 µM (active). The figure for `CNC(=O)CN1CCC(Oc2cc3c(Nc4cccc(Cl)c4F)ncnc3cc2OC)CC1` is 11.6 µM (active); for `COc1cccc(-c2ccc([C@@H](Oc3cc(-c4ccc(C[C@H](N)C(=O)O)cc4)nc(N)n3)C(F)(F)F)cc2)c1` it is 20.6 µM (active). Take `c1ccc(CNCc2ccc(CN3CCCNCCNCCCNCC3)cc2)nc1`: the Potency entry is “inactive”. The entry for `C[C@@H]1CC[C@@]2(OC1)OC1CC3C4CC=C5CC(O)CCC5(C)C4CCC3(C)C1[C@@H]2C` (stereo not given in full) is “inactive”; for `[O-][n+]1cccc(CO)c1` it is “inactive”; for `O=C(Nc1nnc(-c2ccc3c(c2)OCCO3)o1)C1CCCCC1` it is “inactive”. With `N#Cc1c(O)c2c(-c3ccc(-c4ccccc4O)cc3)csc2[nH]c1=O`, the Potency entry is “inactive”. The same measure for `CC(=O)O/N=C1/C(c2c(O)[nH]c3cc(Br)ccc23)=Nc2ccccc21`: 0.209 µM (active); for `CCc1nc(N)nc(N)c1-c1ccc(Cl)cc1`: 3.76 µM (active) and 2.63 µM (active).
